From the supplement of paper PMC6522484
± gives the standard deviation of the averaged measurements.

Key:
[1] = system: DLD1; experiment: cell viability (CellTiter-Glo) relative to plate median (fraction of plate median); higher = more viable cells; conditions: 5 µM; treatment time 24 h; reporter: 7TFP
Summary of the method: (§1)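 Values are well luminescence normalised to the plate median, from either a firefly luciferase or a CellTiterGlo readout on parallel plates. The cells, colorectal cancer lines stably transduced with lentiviral 7TFP or TCF4/Wnt firefly luciferase reporters, were treated with library compounds at a final 5 µM for 24 h. The mean of two independent replicates is listed.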

[2] = system: HCT116; experiment: as above; conditions: 5 µM; treatment time 24 h; reporter: TCF4/Wnt
Summary of the method: as §1

[3] = system: SW480; experiment: as above; conditions: 5 µM; treatment time 24 h; reporter: 7TFP
Summary of the method: as §1

[4] = system: DLD1; experiment: TCF/Wnt firefly luciferase reporter signal relative to plate median (fraction of plate median); higher = higher Wnt reporter signal; conditions: 5 µM; treatment time 24 h; reporter: 7TFP
Summary of the method: as §1

[5] = system: SW480; experiment: as above; conditions: 5 µM; treatment time 24 h; reporter: 7TFP
Summary of the method: as §1

Structure (SMILES) | cell viability [1] | cell viability [2] | cell viability [3] | TCF/Wnt firefly luciferase reporter signal [4] | TCF/Wnt firefly luciferase reporter signal [5]
CC(C)(S)[C@@H](N)C(=O)O | 0.991 ± 0.027 | 0.956 ± 0.13 | 0.9765 ± 0.0092 | 1.09 ± 0.014 | 1.16 ± 0.11
O=C(O)c1cc(=O)c2c(Cl)cc(Cl)cc2[nH]1 | 0.944 ± 0.12 | 0.968 ± 0.059 | 0.976 ± 0.091 | 0.835 ± 0.021 | 0.911 ± 0.052
NCCC(=O)N[C@@H](Cc1c[nH]cn1)C(=O)O | 1.08 ± 0.064 | 1.04 ± 0.021 | 1.01 ± 0.016 | 1.24 ± 0.092 | 1.17 ± 0.11
C[C@H](CCC(=O)O)[C@H]1CC[C@H]2[C@@H]3CC[C@@H]4C[C@H](O)CC[C@]4(C)[C@H]3C[C@H](O)[C@]12C | 0.982 ± 0.025 | 1.04 ± 0.11 | 1 ± 0.024 | 1.03 ± 0.13 | 1.01 ± 0.053
Nc1ccc(/N=N/c2ccccc2)c(N)n1 | 1.1 ± 0.2 | 1.07 ± 0.035 | 1.1 ± 0.035 | 1.285 ± 0.0071 | 1.3 ± 0.028
CCn1cc(C(=O)O)c(=O)c2cc(F)c(N3CCNC(C)C3)c(F)c21 (stereo not given) | 0.971 ± 0.056 | 1.05 ± 0.057 | 0.98 ± 0.012 | 1.13 ± 0.057 | 0.997 ± 0.061
C[C@H](CCC(=O)O)[C@H]1CC[C@H]2[C@@H]3CC[C@@H]4C[C@H](O)CC[C@]4(C)[C@H]3CC[C@]12C | 1.11 ± 0.11 | 1.17 ± 0.15 | 1.04 ± 0.028 | 1.21 ± 0.11 | 1.16 ± 0.014
NC(=O)C(c1ccccc1)(c1ccccc1)[C@@H]1CCN(CCc2ccc3c(c2)CCO3)C1 | 0.873 ± 0.067 | 0.983 ± 0.0042 | 0.947 ± 0.03 | 1.03 ± 0.094 | 1.005 ± 0.0071
CC(C)(C)CC(C)(C)c1ccc(O)c(Cc2ccc(Cl)cc2Cl)c1 | 0.987 ± 0.075 | 1.05 ± 0.05 | 1.03 ± 0.014 | 0.86 ± 0.012 | 0.891 ± 0.11
CCCCCCCCCCCCCc1ccco1 | 1.05 | 1.03 ± 0.021 | 1.02 ± 0.021 | 0.964 ± 0.14 | 0.987 ± 0.12
Oc1cc(O)c2c(c1)O[C@H](c1ccc(O)c(O)c1)[C@@H](O)C2 | 1.03 ± 0.014 | 1.03 ± 0.076 | 1.04 ± 0.042 | 1.08 ± 0.014 | 1.15 ± 0.035
C=CC1=C(C)c2cc3[nH]c(cc4nc(cc5[nH]c(cc1n2)c(C)c5CCC(=O)O)C(CCC(=O)O)=C4C)c(C)c3C=C | 1 ± 0.028 | 0.964 ± 0.12 | 0.963 ± 0.053 | 0.967 ± 0.027 | 0.992 ± 0.0057
NC(=O)CC[C@H](N)C(=O)O | 1.02 ± 0.014 | 0.923 ± 0.11 | 1.02 ± 0.069 | 1.02 ± 0.14 | 1.07 ± 0.064
Cc1onc(-c2ccccc2Cl)c1C(=O)N[C@@H]1C(=O)N2[C@@H]1SC(C)(C)[C@@H]2C(=O)O | 1.02 ± 0.17 | 1.02 ± 0.06 | 0.994 ± 0.037 | 1.02 ± 0.035 | 0.952 ± 0.058
O=C(O)C(S)C(S)C(=O)O (stereo not given) | 1.04 ± 0.05 | 1.03 ± 0.099 | 1.01 ± 0.096 | 0.904 ± 0.1 | 1.004 ± 0.0078
CN1CCc2cccc3c2[C@H]1Cc1ccc(O)c(O)c1-3 | 0.957 ± 0.06 | 1.04 ± 0.088 | 0.992 ± 0.025 | 1.1 ± 0.057 | 0.978 ± 0.088

Structure (SMILES) | cell viability [1] | cell viability [2] | cell viability [3] | TCF/Wnt firefly luciferase reporter signal [4] | TCF/Wnt firefly luciferase reporter signal [5]
COC(=O)C[C@H]1C(C)(C)C(=O)[C@@H]2CC3=C(CC[C@]4(C)C3=CC(=O)O[C@H]4c3ccoc3)[C@@]1(C)C2=O | 0.96 ± 0.032 | 0.979 ± 0.058 | 0.944 ± 0.018 | 0.782 ± 0.35 | 0.954 ± 0.029
COc1c(-c2coc3cc4c(cc3c2=O)CC(O)C(C)(C)O4)ccc2c1C=CC(C)(C)O2 (stereo not given) | 0.973 ± 0.081 | 0.973 ± 0.12 | 1.02 ± 0.079 | 0.869 ± 0.0014 | 0.946 ± 0.077
OCC(O)C(O)C(O)C(O)C(O)CO (stereo not given) | 1.05 ± 0.042 | 1.035 ± 0.0071 | 0.986 ± 0.049 | 0.9515 ± 0.005 | 1.02 ± 0.091
COc1c(N2C[C@@H]3CCCN[C@@H]3C2)c(F)cc2c(=O)c(C(=O)O)cn(C3CC3)c12 | 0.861 ± 0.14 | 1.02 | 1.02 ± 0.069 | 1.1 ± 0.042 | 1 ± 0.013
Nc1ccc(C(=O)Oc2ccccc2)c(O)c1 | 1.05 ± 0.096 | 1.16 ± 0.064 | 1.05 ± 0.042 | 1.08 ± 0.14 | 1.03 ± 0.035
O=C(O)CCC(=O)c1ccc(-c2ccccc2)cc1 | 1.04 ± 0.073 | 0.947 ± 0.12 | 0.962 ± 0.018 | 1 ± 0.095 | 1.04
C[C@H]1C(=O)CC[C@@H]2[C@]1(C)CC[C@H]1[C@@]2(C)CC[C@@]2(C)[C@@H]3CC(C)(C)CC[C@]3(C)CC[C@]12C | 1.04 ± 0.014 | 0.983 ± 0.052 | 0.9995 ± 0.00071 | 0.95 ± 0.042 | 0.88 ± 0.09
COc1cc2c(cc1OC)[C@@H]1C(=O)c3ccc4c(c3O[C@@H]1CO2)C=CC(C)(C)O4 | 1.09 ± 0.021 | 0.79 ± 0.14 | 1.02 ± 0.094 | 0.9 ± 0.1 | 0.884
CCCCC(=O)O[C@]1(C(=O)CO)[C@@H](C)C[C@H]2[C@@H]3CCC4=CC(=O)C=C[C@]4(C)[C@@]3(F)[C@@H](O)C[C@@]21C | 1.04 ± 0.021 | 1.15 ± 0.028 | 0.987 ± 0.047 | 0.868 ± 0.011 | 0.942 ± 0.22
O=C1CN(/N=C/c2ccc([N+](=O)[O-])o2)C(=O)N1 | 1.03 ± 0.11 | 1.02 ± 0.037 | 0.949 | 0.954 ± 0.043 | 0.995 ± 0.12
COc1cccc(/C=C/C(=O)O)c1C(C)C | 0.981 ± 0.042 | 1.03 ± 0.093 | 1 ± 0.041 | 1.12 ± 0.26 | 1.03 ± 0.17
CC[C@H]1C(=O)OC[C@@H]1Cc1cncn1C | 0.942 ± 0.097 | 0.948 ± 0.13 | 1.015 ± 0.0071 | 0.89 ± 0.15 | 0.959 ± 0.019
CC[C@H](c1ccc(O)cc1)[C@@H](CC)c1ccc(O)cc1 | 1.05 ± 0.028 | 1.12 ± 0.078 | 1.04 ± 0.057 | 1.125 ± 0.0071 | 1.09 ± 0.092
CN1CCN(C(c2ccccc2)c2ccccc2)CC1 | 1.04 ± 0.021 | 0.953 ± 0.018 | 1.07 ± 0.028 | 0.977 ± 0.12 | 1.01 ± 0.12
CC1(C)CC[C@]2(C(=O)O)CC[C@]3(C)C(=CC[C@@H]4[C@@]5(C)CC[C@H](O)[C@@](C)(CO)[C@@H]5CC[C@]43C)[C@@H]2C1 | 0.995 ± 0.16 | 1.025 ± 0.0071 | 1.01 ± 0.04 | 0.99 ± 0.042 | 0.975 ± 0.078
